{"source": "PubChem BioAssay AID720724", "about": "(Broad Institute, 2013)", "note": "Measured potencies and affinities stand elsewhere. Activity calls are given as the source filed them.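 Rule for the calls: active = signal falls with a fitted half-maximal dose at most twice the top dose, in every run; inconclusive = steady partial drop, poor fit, or runs disagree; inactive = flat, rising or too weak in every run.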", "data": [{"experiment": "EF1alpha-driven Renilla reporter with control 3'UTR suppression – Clone20-Shn3RL cells, dual-Glo, cherry-pick, set 2, counter-screen for Shn3 3'UTR targeting project, dose response (AID 720724)", "settings": "renilla luciferase luminescence, 24 h; series mostly up to 35 µM", "values": [{"smiles": "Cc1c(C)c2ccc(OCC(=O)Nc3ccccn3)c(C)c2oc1=O", "outcome": "inactive"}, {"smiles": "O=C(COC(=O)c1n[nH]c2ccccc12)Nc1ccc(S(=O)(=O)N2CCCC2)cc1", "outcome": "inactive"}, {"smiles": "CCN(CC)S(=O)(=O)c1ccc(S(=O)(=O)Nc2c(C)nn(C)c2C)cc1", "outcome": "inactive"}, {"smiles": "COc1cc(NC(=O)c2cccc3c(-c4cccnc4)coc23)cc(OC)c1OC", "outcome": "inactive"}, {"smiles": "CCSc1nnc(NC(=O)c2nc(S(=O)(=O)Cc3ccc(F)cc3)ncc2Cl)s1", "outcome": "inactive"}, {"smiles": "OCCCNc1nccc(-c2cc(Nc3cccc(Cl)c3)ncn2)n1", "outcome": "inactive"}, {"smiles": "COc1ccccc1N1CCN(c2ncc(C(=O)N3CCN(c4cccc(Cl)c4)CC3)c3ccccc23)CC1", "outcome": "inactive"}, {"smiles": "CCOC(=O)C1CCCN(S(=O)(=O)c2ccc(S(=O)(=O)N3CCCC3)cc2)C1", "note": "(stereo not given)", "outcome": "inactive"}, {"smiles": "O=C(O)c1cccc(COc2ccccc2Cl)c1", "outcome": "inactive"}, {"smiles": "Cc1cccc(-c2noc(CN(C(=O)C(c3ccccc3)c3ccccc3)C(C)C)n2)c1", "outcome": "inactive"}, {"smiles": "Cc1cccc(NS(=O)(=O)c2ccc(C3CCCCC3)cc2)c1", "outcome": "inactive"}, {"smiles": "CCn1c(C)cc(C(=O)COC(=O)c2ccccc2[N+](=O)[O-])c1C", "outcome": "inactive"}, {"smiles": "CCN(CC)c1ccc(NC(=O)CN2C(=O)CSc3ncccc32)c(C)c1", "outcome": "inactive"}, {"smiles": "Cc1ccc(NC(=O)c2cc(S(=O)(=O)NCCC3=CCCCC3)ccc2F)cc1F", "outcome": "inactive"}, {"smiles": "COc1ccccc1NS(=O)(=O)c1cc(NC(=O)c2ccc(Cl)nc2)ccc1Cl", "outcome": "inactive"}, {"smiles": "Cc1nc(SCC(=O)Nc2nc3ccccc3s2)c(C#N)c(C)c1C", "outcome": "inactive"}, {"smiles": "COc1cccc(-n2c(C)nc3c(cnn3-c3ccc(Cl)cc3)c2=O)c1", "outcome": "inactive"}, {"smiles": "CCOc1ccc(N(C)S(=O)(=O)c2cc(-c3cc(C)no3)ccc2C(C)C)cc1", "outcome": "inactive"}, {"smiles": "Oc1ccc(-c2n[nH]c(C(F)(F)F)c2-c2ccccc2)c(O)c1", "outcome": "inactive"}, {"smiles": "COc1ccc(CC(=O)Nc2ccncc2Cl)cc1", "outcome": "inactive"}, {"smiles": "Cc1ccc2c(c1)nnn2C1CCN(S(=O)(=O)c2ccc(C(=O)N3C(C)CCCC3C)cc2)CC1", "note": "(stereo not given)", "outcome": "inactive"}, {"smiles": "O=C(Nc1ccc(N2CCOCC2)cc1)c1ccc(Cl)c(S(=O)(=O)N2CCCC2)c1", "outcome": "inactive"}, {"smiles": "Cc1ccc(C(=O)Nc2cnc3ccccc3c2)cc1", "outcome": "inactive"}, {"smiles": "COc1ccc(CNC(=O)C(C)n2ccc3cc(S(=O)(=O)N4CCCCCC4)ccc32)cc1", "note": "(stereo not given)", "outcome": "inactive"}, {"smiles": "Cc1onc(-c2ccccc2Cl)c1C(=O)N(C)C1CCCCC1", "outcome": "inactive"}, {"smiles": "O=C(Nc1nc(-c2ccccc2)cs1)C1CCCCN1S(=O)(=O)c1ccccc1", "note": "(stereo not given)", "outcome": "inactive"}, {"smiles": "O=C(CSc1nnc(-c2cccnc2)s1)Nc1ccnc2ccccc12", "outcome": "inactive"}, {"smiles": "COc1ccccc1NC(=O)Cn1cc(C(=O)C2CC2)c2ccccc21", "outcome": "inactive"}, {"smiles": "CCOC(=O)Cn1c(S(=O)(=O)Cc2ccccc2Cl)nc(-c2ccccc2)c1-c1ccccc1", "outcome": "inactive"}, {"smiles": "O=C(Nc1ccc(Cl)cc1)c1cc(S(=O)(=O)N2CCOCC2)cs1", "outcome": "inactive"}, {"smiles": "COc1ccc(CNC(=O)C(c2ccc(C)cc2)N(Cc2cccs2)C(=O)c2ccc3c(c2)OCCO3)cc1", "note": "(stereo not given)", "outcome": "inactive"}, {"smiles": "O=C(CN1C(=O)c2ccccc2S1(=O)=O)c1ccc(Cl)cc1Cl", "outcome": "inactive"}, {"smiles": "Cc1ccc(CNC(=O)c2cc3c(C)nc4ccccc4c3o2)cc1", "outcome": "inactive"}, {"smiles": "CC1Cc2cc(S(=O)(=O)N3CCN(c4ccc(Cl)cc4)CC3)ccc2N1C(=O)C1CC1", "note": "(stereo not given)", "outcome": "inactive"}, {"smiles": "Cc1cc(S(=O)(=O)NCc2ccncc2)c(C)cc1Br", "outcome": "inactive"}]}]}
